# About 750 (58%) of roughly 1,300 compounds were called active. The list shows a part of the results. Values without a mark were called inactive.
# Target: Sulfhydryl oxidase 1 (Homo sapiens) (UniProt O00391)
# Test: inhibition of human sulfhydryl oxidase QSOX1 – biochemical, ROS-Glo H2O2 luminescence, HTS, primary screen (AID 1347418)
# Details: recombinant QSOX1, ROS-Glo H2O2 luminescence; at 12.5 µM; active compounds read high; active = any value above zero
# Sulfhydryl oxidase 1 (Homo sapiens), sequence (O00391 whole entry, looked up): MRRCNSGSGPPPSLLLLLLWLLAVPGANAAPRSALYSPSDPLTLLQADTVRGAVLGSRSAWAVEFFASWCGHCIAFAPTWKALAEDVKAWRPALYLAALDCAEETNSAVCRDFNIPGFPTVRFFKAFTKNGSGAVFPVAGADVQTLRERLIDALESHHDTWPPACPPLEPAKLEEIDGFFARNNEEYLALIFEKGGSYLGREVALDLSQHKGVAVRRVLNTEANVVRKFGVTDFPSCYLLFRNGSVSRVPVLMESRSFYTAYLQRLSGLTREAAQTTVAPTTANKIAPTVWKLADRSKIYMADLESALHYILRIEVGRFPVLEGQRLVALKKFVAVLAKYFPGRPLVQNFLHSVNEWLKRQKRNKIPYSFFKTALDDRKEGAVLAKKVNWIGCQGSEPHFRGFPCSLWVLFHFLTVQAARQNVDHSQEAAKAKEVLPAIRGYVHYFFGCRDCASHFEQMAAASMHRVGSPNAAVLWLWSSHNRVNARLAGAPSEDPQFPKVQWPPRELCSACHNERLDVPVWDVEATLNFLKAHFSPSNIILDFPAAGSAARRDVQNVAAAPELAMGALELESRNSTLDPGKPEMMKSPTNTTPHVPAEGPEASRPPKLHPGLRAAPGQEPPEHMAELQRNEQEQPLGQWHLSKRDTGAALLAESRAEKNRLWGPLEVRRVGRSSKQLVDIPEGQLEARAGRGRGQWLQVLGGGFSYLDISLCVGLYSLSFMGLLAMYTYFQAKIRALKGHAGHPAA
row,Compound,inhibition
1,CCCCS(=N)(=O)CCC(N)C(=O)O (stereo not drawn),5.6% (active)
2,COC(=O)C(C)(N)Cc1ccc(O)cc1 (stereo not drawn),-0.8%
3,c1ccc2c(c1)CCCC2C1=NCCN1 (stereo not drawn),-3.7%
4,CCCCCCCCCCC/C=C\C(C)(C)/C=C\CCCC(=O)O,9.1% (active)
5,CC(C)CC(NP(=O)(O)O[C@@H]1O[C@@H](C)[C@H](O)[C@@H](O)[C@H]1O)C(=O)NC(Cc1c[nH]c2ccccc12)C(=O)O (stereo partly drawn),4.6% (active)
6,Brc1ccc([C@H]2CN3CCSC3=N2)cc1,6.2% (active)
7,CCN1CCCC1CNC(=O)c1cc(S(=O)(=O)CC)c(N)cc1OC (stereo not drawn),-1%
8,Cc1cc(NC2CCCCC2)nc(-n2nc(C)cc2C)n1,1.1% (active)
9,N=C(N)c1ccccc1,-3.7%
10,CCn1ccnc1CC1COc2ccccc2O1 (stereo not drawn),0.9% (active)
11,OC(CCN1CCCCC1)(c1ccccc1)C1CCCCC1 (stereo not drawn),-2.5%
12,CCc1ccc2c(-c3cccc(Cl)c3)nc(=O)n(CC)c2n1,-0.7%
13,CCN(CC)C(=S)SSC(=S)N(CC)CC,14.5% (active)
14,CCCc1c(OCCCOc2ccc(OCC(=O)O)cc2)ccc(C(C)=O)c1O,4.1% (active)
15,N#CC(=C(\N)Sc1ccccc1N)/C(C#N)=C(/N)Sc1ccccc1N,44.1% (active)
16,O=C1NCc2c1c1c3ccccc3[nH]c1c1[nH]c3ccccc3c21,2.6% (active)
17,COc1cccc2c1[C@@H]1CN(CCCCn3c(=O)[nH]c4c(sc5ncc(-c6ccccc6)nc54)c3=O)C[C@@H]1CO2,-1.5%
18,CC1C(=O)N(C)C(=O)c2nc[nH]c21 (stereo not drawn),0.5% (active)
19,CC(N)(Cc1ccc(O)cc1)C(=O)O (stereo not drawn),0%
20,Cc1cc(C)c(/C=C2\C(=O)Nc3ccccc32)[nH]1,36.3% (active)
21,CSc1ccc(C(=O)c2[nH]c(=O)[nH]c2C)cc1,-1.7%
22,CC(=O)Nc1nnc(S(N)(=O)=O)s1,0.8% (active)
23,C#CCN(C)CCCOc1ccc(Cl)cc1Cl,-1.5%
24,NC(=O)CNCCC(c1ccccc1)c1ccccc1,2.2% (active)

row,Compound,inhibition
1,CCCC(=O)NCCc1c2n(c3ccc(OC)cc13)CCCc1ccccc1-2,15% (active)
2,CCSC(=N)N,0.7% (active)
3,CCOC(=O)c1ncn2c1CN(C)C(=O)c1cc(F)ccc1-2,0.3% (active)
4,Cc1cc2c(C(C)C)c(O)c(O)c(C=O)c2c(O)c1-c1c(C)cc2c(C(C)C)c(O)c(O)c(C=O)c2c1O,50.4% (active)
5,CNCCC(Oc1ccccc1OC)c1ccccc1 (stereo not drawn),-2.5%
6,O=C1NCN(c2ccccc2)C12CCN(CCCC(c1ccc(F)cc1)c1ccc(F)cc1)CC2,-2.5%
7,CCN(Cc1ccncc1)C(=O)C(CO)c1ccccc1 (stereo not drawn),-4.5%
8,CSc1ccc2c(c1)N(CCC1CCCCN1C)c1ccccc1S2 (stereo not drawn),46.5% (active)
9,O=c1cc(-c2ccccc2F)[nH]c2cc3c(cc12)OCO3,4.4% (active)
10,CCN1CCCC1CNC(=O)c1cc(S(N)(=O)=O)ccc1OC (stereo not drawn),3.2% (active)
11,CNCCC=C1c2ccccc2CCc2ccccc21,2.3% (active)
12,CN1CCC2(CCN3CCc4c(oc5ccccc45)C3C2)N(C)C1=O (stereo not drawn),-6.5%
13,Cc1nc2c(OCc3ccccc3)cccn2c1CC#N,-7.9%
14,COc1cc(N)c(Cl)cc1C(=O)OCCN1CCCCC1,0.5% (active)
15,CN(C)CCC=C1c2ccccc2CCc2ccccc21,-4.4%
16,CCN1CCC[C@H]1CNC(=O)c1c(O)c(Cl)cc(Cl)c1OC,2.3% (active)
17,c1ccc(-c2ccccn2)nc1,7.3% (active)
18,COc1cc2c(cc1O)CC[C@@H]1[C@@H]2CC[C@]2(C)[C@@H](O)CC[C@@H]12,36% (active)
19,Cc1cc2c(cc1Cl)N(C(=O)Nc1ccc(Oc3cccnc3C)nc1)CC2,1.2% (active)
20,O=C(O)Cc1ccc(O)c(O)c1,5.6% (active)
21,Cn1cnc2c1c(=O)[nH]c(=O)n2C,3.2% (active)
22,NCCSSCCN,10.5% (active)
23,CCC1(O)CC2CN(CCc3c([nH]c4ccccc34)[C@@](C(=O)OC)(c3cc4c(cc3OC)N(C=O)C3[C@]45CCN4CC=C[C@@](CC)([C@@H](OC(C)=O)[C@]3(O)C(=O)OC)[C@H]45)C2)C1 (stereo partly drawn),-0.2%
24,O=c1c(-c2ccc(O)cc2)coc2cc(O)cc(O)c12,-5.9%

# — PubChem BioAssay AID1347418 (Sanford-Burnham Center for Chemical Genomics, 2020)
